# Experimental data reported in PMC7862700, “An all-to-all approach to the identification of sequence-specific readers for epigenetic DNA modifications on cytosine”.
# Tests used:
# Experiment in all cases: DAPPL (digital affinity profiling via proximity ligation, sequencing); 10 mM Tris-HCl pH 7.5, 50 mM NaCl, 1 mM DTT, 4% glycerol, room temperature, 30 min; GST-TFs on glutathione beads, 16-mer random dsDNA library, 0.1% formaldehyde crosslink after washing; high values mean tight binding
# [1] = target: T1, FEV (Homo sapiens, UniProt Q99581 1-238); details: protein: recombinant; tags: N-terminal GST; dsDNA, one strand shown
# T1 sequence: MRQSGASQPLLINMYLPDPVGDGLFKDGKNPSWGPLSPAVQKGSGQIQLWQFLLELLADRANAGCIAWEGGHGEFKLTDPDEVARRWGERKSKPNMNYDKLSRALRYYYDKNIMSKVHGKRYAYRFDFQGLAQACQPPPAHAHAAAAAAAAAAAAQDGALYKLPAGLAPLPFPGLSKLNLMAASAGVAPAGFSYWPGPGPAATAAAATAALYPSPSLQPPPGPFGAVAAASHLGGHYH
# Procedure, shortened: (§1)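 Sequencing on an Illumina NextSeq500 followed washing, crosslinking with 0.1% formaldehyde, proximity ligation (BsaI/T4 ligase, 1 h, 37 °C) and PCR amplification of pools that had been incubated for 30 min at room temperature with 200 nmole of a random double-stranded 16-mer DNA library in Tris/NaCl/DTT/glycerol buffer. Each pool held DNA-barcoded human transcription factors, expressed in yeast as GST fusions and captured on glutathione beads, plus a tag-only sample. Binding signal is a hexamer's read frequency for a factor divided by its frequency in the tag-only sample.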
# [2] = target: ETV5 (Homo sapiens, UniProt P41161 1-510); details: protein: recombinant; tags: N-terminal GST; dsDNA, one strand shown
# Chain of ETV5 (P41161 whole entry): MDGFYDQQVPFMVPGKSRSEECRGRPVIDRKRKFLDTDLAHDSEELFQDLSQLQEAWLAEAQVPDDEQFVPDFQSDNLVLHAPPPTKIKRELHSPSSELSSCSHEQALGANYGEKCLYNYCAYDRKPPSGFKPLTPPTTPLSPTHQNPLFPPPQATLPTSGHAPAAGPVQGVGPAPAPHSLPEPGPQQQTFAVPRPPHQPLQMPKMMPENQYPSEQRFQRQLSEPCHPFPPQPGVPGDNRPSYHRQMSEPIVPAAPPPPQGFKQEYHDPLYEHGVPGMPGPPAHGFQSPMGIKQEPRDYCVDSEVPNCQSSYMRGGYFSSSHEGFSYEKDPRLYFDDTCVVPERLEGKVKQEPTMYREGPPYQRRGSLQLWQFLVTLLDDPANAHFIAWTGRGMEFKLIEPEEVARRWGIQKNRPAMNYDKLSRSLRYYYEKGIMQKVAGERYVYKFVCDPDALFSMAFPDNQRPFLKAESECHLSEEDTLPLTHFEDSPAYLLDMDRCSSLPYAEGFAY
# Procedure, shortened: as §1
# [3] = target: HSF1 (Homo sapiens, UniProt Q00613 1-529); details: protein: recombinant; tags: N-terminal GST; chain copies: 3; dsDNA, one strand shown
# Chain of HSF1 (Q00613 whole entry): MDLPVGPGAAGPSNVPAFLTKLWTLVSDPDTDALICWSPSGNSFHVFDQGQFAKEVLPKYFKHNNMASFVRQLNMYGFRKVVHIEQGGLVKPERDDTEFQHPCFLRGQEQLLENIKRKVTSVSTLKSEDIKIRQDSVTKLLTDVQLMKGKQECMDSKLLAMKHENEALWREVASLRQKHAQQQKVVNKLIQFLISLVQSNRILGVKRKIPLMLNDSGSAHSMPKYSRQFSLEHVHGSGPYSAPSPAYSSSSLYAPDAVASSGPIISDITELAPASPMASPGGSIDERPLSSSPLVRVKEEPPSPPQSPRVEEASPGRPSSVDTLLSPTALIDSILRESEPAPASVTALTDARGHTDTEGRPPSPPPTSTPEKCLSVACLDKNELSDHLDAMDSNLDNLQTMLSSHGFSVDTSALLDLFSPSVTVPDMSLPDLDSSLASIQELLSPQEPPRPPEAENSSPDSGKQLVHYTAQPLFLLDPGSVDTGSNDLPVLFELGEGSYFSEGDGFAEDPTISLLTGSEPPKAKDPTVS
# Procedure, shortened: as §1
# [4] = target: T2, SPIC (Homo sapiens, UniProt Q8N5J4 1-248); details: protein: recombinant; tags: N-terminal GST; dsDNA, one strand shown
# T2 sequence: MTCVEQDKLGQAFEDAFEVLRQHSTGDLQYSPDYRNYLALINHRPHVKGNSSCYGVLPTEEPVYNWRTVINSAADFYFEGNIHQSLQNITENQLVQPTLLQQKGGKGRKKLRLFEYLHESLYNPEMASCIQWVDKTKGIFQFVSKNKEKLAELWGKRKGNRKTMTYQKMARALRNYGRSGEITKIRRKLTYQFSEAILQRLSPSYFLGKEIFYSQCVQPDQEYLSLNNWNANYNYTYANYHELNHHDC
# Procedure, shortened: as §1
# [5] = target: ELF4 (Homo sapiens, UniProt Q99607 1-663); details: protein: recombinant; tags: N-terminal GST; dsDNA, one strand shown
# Chain of ELF4 (Q99607 whole entry): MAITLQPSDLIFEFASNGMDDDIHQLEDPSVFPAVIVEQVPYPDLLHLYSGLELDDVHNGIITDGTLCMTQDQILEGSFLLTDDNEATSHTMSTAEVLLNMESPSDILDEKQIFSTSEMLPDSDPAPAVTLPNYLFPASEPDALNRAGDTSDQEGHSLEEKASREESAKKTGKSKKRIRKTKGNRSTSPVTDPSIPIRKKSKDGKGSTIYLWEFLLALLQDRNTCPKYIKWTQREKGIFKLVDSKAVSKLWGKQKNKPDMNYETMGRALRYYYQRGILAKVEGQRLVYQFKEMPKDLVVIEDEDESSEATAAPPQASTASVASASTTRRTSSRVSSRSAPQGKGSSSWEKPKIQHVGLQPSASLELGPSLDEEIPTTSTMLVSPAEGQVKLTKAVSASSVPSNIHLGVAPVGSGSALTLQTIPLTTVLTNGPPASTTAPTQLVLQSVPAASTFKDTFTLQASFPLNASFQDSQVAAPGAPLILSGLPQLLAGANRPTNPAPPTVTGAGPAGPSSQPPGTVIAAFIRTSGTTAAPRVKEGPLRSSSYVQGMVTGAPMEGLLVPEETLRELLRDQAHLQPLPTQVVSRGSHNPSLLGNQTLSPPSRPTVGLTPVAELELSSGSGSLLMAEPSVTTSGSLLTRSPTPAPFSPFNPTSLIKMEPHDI
# Procedure, shortened: as §1
# [6] = target: T3, ELK4 (Homo sapiens, UniProt P28324-2 1-405); details: protein: recombinant; tags: N-terminal GST; dsDNA, one strand shown
# T3 sequence: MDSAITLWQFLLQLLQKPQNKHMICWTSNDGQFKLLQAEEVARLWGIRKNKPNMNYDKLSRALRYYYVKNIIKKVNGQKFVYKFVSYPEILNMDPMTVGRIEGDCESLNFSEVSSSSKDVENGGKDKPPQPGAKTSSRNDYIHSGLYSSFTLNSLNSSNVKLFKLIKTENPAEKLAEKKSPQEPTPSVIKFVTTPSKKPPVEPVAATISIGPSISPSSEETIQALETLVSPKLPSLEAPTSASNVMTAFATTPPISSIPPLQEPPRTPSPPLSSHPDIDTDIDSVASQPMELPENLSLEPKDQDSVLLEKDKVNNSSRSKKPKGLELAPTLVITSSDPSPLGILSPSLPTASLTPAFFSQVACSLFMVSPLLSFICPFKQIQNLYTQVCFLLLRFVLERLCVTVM
# Procedure, shortened: as §1
# [7] = target: T4, ETV2 (Homo sapiens, UniProt O00321 1-342); details: protein: recombinant; tags: N-terminal GST; dsDNA, one strand shown
# T4 sequence: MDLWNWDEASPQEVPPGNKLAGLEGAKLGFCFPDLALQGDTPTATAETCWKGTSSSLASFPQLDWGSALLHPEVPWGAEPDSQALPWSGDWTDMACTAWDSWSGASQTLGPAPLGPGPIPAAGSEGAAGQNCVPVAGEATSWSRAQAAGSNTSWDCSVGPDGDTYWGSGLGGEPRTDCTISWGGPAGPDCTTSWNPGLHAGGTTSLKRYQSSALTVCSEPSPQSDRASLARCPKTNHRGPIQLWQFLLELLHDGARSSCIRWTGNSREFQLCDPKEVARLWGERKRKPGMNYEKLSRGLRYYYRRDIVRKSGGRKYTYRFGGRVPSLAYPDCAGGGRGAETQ
# Procedure, shortened: as §1
# [8] = target: T5, ELF3 (Homo sapiens, UniProt P78545 1-371); details: protein: recombinant; tags: N-terminal GST; dsDNA, one strand shown
# T5 sequence: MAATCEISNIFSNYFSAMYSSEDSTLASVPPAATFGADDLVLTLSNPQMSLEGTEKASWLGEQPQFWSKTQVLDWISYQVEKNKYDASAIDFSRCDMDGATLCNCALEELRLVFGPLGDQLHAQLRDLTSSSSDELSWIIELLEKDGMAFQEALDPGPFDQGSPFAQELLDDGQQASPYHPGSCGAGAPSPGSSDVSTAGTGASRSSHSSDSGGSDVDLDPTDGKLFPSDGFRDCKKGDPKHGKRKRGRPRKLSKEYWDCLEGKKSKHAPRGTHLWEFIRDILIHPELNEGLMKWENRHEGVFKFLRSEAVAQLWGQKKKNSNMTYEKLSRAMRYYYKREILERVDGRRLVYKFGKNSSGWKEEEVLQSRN
# Procedure, shortened: as §1
# [9] = target: ETV1 (Homo sapiens, UniProt P50549 1-477); details: protein: recombinant; tags: N-terminal GST; dsDNA, one strand shown
# Chain of ETV1 (P50549 whole entry): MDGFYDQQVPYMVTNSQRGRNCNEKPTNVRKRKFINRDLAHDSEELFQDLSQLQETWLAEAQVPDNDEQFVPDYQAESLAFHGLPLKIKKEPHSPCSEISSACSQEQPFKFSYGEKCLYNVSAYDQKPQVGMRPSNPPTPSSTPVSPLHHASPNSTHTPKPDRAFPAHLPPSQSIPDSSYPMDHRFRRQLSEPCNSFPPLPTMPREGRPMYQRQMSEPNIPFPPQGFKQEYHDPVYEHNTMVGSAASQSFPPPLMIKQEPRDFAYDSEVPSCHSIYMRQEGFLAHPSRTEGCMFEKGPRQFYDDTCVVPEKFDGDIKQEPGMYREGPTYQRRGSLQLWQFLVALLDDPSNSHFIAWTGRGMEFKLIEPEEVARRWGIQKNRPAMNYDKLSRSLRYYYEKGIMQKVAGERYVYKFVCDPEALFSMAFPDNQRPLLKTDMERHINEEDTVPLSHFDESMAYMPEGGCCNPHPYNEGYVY
# Procedure, shortened: as §1
# [10] = target: T6, ERF (Homo sapiens, UniProt P50548 1-548); details: protein: recombinant; tags: N-terminal GST; dsDNA, one strand shown
# T6 sequence: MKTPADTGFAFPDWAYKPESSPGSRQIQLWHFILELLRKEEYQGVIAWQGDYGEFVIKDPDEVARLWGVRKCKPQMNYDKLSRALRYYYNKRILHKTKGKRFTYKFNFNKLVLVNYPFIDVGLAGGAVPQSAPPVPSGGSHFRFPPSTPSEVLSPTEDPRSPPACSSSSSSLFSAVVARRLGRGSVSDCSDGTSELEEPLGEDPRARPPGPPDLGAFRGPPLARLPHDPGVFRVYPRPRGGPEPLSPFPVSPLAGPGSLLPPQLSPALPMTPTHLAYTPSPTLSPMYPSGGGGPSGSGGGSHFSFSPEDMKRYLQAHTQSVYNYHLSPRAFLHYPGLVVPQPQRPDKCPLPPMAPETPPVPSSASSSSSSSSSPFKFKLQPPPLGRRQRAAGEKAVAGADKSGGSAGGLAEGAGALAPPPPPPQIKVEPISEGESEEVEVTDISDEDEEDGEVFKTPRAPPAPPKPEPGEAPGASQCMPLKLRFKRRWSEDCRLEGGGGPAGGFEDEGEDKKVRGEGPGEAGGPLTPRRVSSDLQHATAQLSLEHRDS
# Procedure, shortened: as §1
# [11] = target: T7, ETV3L (Homo sapiens, UniProt Q6ZN32 1-361); details: protein: recombinant; tags: N-terminal GST; dsDNA, one strand shown
# T7 sequence: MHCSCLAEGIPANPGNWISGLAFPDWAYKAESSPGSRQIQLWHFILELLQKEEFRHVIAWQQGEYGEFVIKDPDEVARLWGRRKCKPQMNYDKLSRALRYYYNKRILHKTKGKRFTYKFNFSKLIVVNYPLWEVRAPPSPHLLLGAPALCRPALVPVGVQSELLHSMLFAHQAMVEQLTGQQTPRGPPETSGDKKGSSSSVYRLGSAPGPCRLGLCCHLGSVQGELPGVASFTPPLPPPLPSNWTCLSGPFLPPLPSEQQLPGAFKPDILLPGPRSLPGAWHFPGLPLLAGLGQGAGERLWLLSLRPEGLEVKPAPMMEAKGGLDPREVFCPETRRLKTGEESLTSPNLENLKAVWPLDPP
# Procedure, shortened: as §1
# [12] = target: T8, ETS2 (Homo sapiens, UniProt P15036 1-469); details: protein: recombinant; tags: N-terminal GST; dsDNA, one strand shown
# T8 sequence: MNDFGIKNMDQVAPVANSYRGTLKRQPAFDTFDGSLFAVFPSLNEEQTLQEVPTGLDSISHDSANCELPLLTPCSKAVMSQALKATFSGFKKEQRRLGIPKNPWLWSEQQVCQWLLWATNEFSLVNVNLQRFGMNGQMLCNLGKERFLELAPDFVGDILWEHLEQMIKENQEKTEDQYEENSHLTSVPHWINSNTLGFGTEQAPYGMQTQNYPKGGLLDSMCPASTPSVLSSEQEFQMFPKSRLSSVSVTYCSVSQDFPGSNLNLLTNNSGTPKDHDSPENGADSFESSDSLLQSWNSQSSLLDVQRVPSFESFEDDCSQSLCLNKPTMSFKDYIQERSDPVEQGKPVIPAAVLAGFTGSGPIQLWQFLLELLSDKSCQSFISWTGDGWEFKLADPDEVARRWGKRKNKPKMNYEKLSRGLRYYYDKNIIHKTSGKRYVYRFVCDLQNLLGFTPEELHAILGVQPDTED
# Procedure, shortened: as §1
# [13] = target: T9, SPDEF (Homo sapiens, UniProt O95238 1-335); details: protein: recombinant; tags: N-terminal GST; dsDNA, one strand shown
# T9 sequence: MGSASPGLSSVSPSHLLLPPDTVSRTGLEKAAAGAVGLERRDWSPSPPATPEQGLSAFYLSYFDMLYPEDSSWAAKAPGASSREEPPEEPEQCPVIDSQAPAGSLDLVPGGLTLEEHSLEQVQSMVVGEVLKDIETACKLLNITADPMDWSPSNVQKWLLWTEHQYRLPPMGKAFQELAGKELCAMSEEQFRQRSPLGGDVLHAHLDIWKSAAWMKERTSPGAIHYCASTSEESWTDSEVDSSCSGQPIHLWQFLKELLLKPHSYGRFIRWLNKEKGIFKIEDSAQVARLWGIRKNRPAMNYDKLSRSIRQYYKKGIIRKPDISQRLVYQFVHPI
# Procedure, shortened: as §1
# [14] = target: T10, ETV7 (Homo sapiens, UniProt Q9Y603 1-341); details: protein: recombinant; tags: N-terminal GST; dsDNA, one strand shown
# T10 sequence: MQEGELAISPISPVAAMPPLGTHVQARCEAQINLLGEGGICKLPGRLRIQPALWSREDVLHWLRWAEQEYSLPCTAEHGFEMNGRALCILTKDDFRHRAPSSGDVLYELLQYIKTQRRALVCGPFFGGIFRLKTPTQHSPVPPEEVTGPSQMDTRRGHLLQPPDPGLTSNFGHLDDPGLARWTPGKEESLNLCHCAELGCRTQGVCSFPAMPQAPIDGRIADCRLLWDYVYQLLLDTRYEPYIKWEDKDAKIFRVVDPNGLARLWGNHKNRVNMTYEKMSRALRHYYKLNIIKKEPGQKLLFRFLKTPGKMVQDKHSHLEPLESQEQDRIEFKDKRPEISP
# Procedure, shortened: as §1
# [15] = target: T11, ELF5 (Homo sapiens, UniProt Q9UKW6-2 1-255); details: protein: recombinant; tags: N-terminal GST; dsDNA, one strand shown
# T11 sequence: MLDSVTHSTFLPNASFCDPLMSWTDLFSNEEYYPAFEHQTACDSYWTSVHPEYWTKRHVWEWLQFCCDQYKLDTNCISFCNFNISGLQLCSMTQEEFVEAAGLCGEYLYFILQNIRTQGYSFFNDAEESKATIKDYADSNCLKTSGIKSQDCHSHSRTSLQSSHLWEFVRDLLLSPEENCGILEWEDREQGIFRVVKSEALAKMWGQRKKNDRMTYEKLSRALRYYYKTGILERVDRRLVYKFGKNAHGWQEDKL
# Procedure, shortened: as §1
# [16] = target: T12, ETV3 (Homo sapiens, UniProt P41162-2 1-143); details: protein: recombinant; tags: N-terminal GST; dsDNA, one strand shown
# T12 sequence: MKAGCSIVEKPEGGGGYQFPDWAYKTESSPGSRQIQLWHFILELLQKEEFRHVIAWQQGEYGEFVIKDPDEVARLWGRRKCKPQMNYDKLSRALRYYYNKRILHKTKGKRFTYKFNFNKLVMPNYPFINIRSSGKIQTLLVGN
# Procedure, shortened: as §1
# [17] = target: ETV6 (Homo sapiens, UniProt P41212 1-452); details: protein: recombinant; tags: N-terminal GST; dsDNA, one strand shown
# Chain of ETV6 (P41212 whole entry): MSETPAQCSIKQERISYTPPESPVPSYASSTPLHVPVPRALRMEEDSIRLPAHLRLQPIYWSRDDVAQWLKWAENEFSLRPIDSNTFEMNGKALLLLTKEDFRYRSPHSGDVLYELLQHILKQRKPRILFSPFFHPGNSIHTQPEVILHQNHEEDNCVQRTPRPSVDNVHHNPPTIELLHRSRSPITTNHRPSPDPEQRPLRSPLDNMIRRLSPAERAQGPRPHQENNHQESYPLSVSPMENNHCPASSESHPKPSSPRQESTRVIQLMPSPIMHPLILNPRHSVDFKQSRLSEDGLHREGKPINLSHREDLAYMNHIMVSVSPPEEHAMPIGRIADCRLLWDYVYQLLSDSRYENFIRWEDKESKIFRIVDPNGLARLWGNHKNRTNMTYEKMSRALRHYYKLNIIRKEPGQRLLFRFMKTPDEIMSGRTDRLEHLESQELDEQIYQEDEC
# Procedure, shortened: as §1
sequence,measurement,setting,value
CTGCCC,binding signal,[1],"1.37 fold enrichment (6-mer frequency, TF over GST control)"
same,binding signal,[2],"1.25 fold enrichment (6-mer frequency, TF over GST control)"
same,binding signal,[3],"1.05 fold enrichment (6-mer frequency, TF over GST control)"
same,binding signal,[4],"1.42 fold enrichment (6-mer frequency, TF over GST control)"
same,binding signal,[5],"1.29 fold enrichment (6-mer frequency, TF over GST control)"
same,binding signal,[6],"1.42 fold enrichment (6-mer frequency, TF over GST control)"
same,binding signal,[7],"1.38 fold enrichment (6-mer frequency, TF over GST control)"
same,binding signal,[8],"1.09 fold enrichment (6-mer frequency, TF over GST control)"
same,binding signal,[9],"1.2 fold enrichment (6-mer frequency, TF over GST control)"
same,binding signal,[10],"1.16 fold enrichment (6-mer frequency, TF over GST control)"
same,binding signal,[11],"1.22 fold enrichment (6-mer frequency, TF over GST control)"
same,binding signal,[12],"1.21 fold enrichment (6-mer frequency, TF over GST control)"
same,binding signal,[13],"1.23 fold enrichment (6-mer frequency, TF over GST control)"
same,binding signal,[14],"1.15 fold enrichment (6-mer frequency, TF over GST control)"
same,binding signal,[15],"1.19 fold enrichment (6-mer frequency, TF over GST control)"
same,binding signal,[16],"1.37 fold enrichment (6-mer frequency, TF over GST control)"
same,binding signal,[17],"1.16 fold enrichment (6-mer frequency, TF over GST control)"
